Laboratory results as given in PubChem BioAssay (Tox21).
Several values for one entry are separate records, joined by “and”; a condition that tells them apart may be missing. Equal entries are not always repeated. Results filed as inconclusive are left out. Where a call stands in place of a potency, no number is given. More than one record can exist for a structure, and the calls need not agree. Activity calls are given as the source filed them. Calls follow the shape of the dose curve; as a rule, active = well fitted cell-killing curve with a large enough effect in the repeat runs; inconclusive = weak or mixed curves; inactive = flat fitted curve, though single readings scatter.
Potency is read from the fitted curve at half-maximal effect.

Assay: qHTS RealTime-Glo MT Cell Viability Assay in HepG2 cells - 24 hour (AID 1224867); also: nearly all actives have a fitted effect of over 50% in size
Details: RealTime-Glo luminescence; series mostly up to 76.8 µM
From the text: U.S. Tox21 Program National Center for Advancing Translational Sciences [NCATS] NIH Chemical Genomics Center [NCGC] U.S. Environmental Protection Agency [EPA] National Institutes of Environmental Health Sciences [NIEHS] National Toxicology Program [NTP] U.S. Food and Drug Administration [FDA] Tox21 Assay Overview: Measure of cell viability is critical in the cell-base assay. Analysis of cell viability is necessary for the characterization of cell responses to cytotoxic drugs and environmental stress. A RealTime-Glo MT Cell Viability Assay to monitor cell viability in real time of continues cell culture during 40 hours of compound treatment was used to screen Tox21 10K library compounds in HepG2 cells. The RealTime-Glo MT Cell Viability Assay is a nonlytic, homogeneous, bioluminescent method to measure cell viability in real time using a simple, plate-based method. The assay involves adding NanoLuc luciferase and a cell-permeant prosubstrate to cells in culture. Viable cells reduce the proprietary prosubstrate to generate a substrate for NanoLuc luciferase. This substrate diffuses from cells into the surrounding culture medium, where it is rapidly used by the NanoLuc Enzyme to produce a luminescent signal. The signal correlates with the number of viable cells, making the assay well suited for cytotoxicity studies.
Tox21 Assay Protocol Summary: The mixture of HepG2 cell suspension and reagents were dispensed at 600cells/6 ul/well in 1536-well tissue culture treated black solid bottom plates using a Multidrop dispenser. After the assay plates were incubated at a 37 C/5% CO2 incubator for 5 hours, 23 nL of compounds dissolved in DMSO, positive and negative controls was transferred to the assay plate by a pintool work station. The plates were incubated at 37 C for 40 hours. The luminescence intensity were measured at 0h, 8h, 16h, 24h, 32h and 40h time points using ViewLux plate reader during compound treatment.
For `CCCCCCc1ccc(O)cc1O`, the Potency was “inactive”. For `Cn1c(=O)c2c(ncn2C)n(C)c1=O`, the Potency was “inactive”. For `NS(=O)(=O)c1cc2c(cc1Cl)NCNS2(=O)=O`, the Potency was “inactive”. In the case of `CN1[C@@H]2CC(OC(=O)[C@H](CO)c3ccccc3)C[C@H]1[C@@H]1O[C@@H]12` (stereo not given in full), the Potency is reported as “inactive”. In the case of `Nc1ccc([N+](=O)[O-])cc1O`, the Potency is reported as “inactive”. In the case of `NS(=O)(=O)O`, the Potency is reported as “inactive”. With `CS(=O)(=O)OCCCCOS(C)(=O)=O` the Potency was “inactive”. With `Nc1c(N=Nc2ccc(-c3ccc(N=Nc4cc(S(=O)(=O)O)c5ccccc5c4N)cc3)cc2)cc(S(=O)(=O)O)c2ccccc12` the Potency was 48.9 µM (active). With `COc1cccc(O)c1O` the Potency was “inactive”. For `O=C1NS(=O)(=O)c2ccccc21`, the Potency was “inactive”. In the case of `Oc1ccccc1`, the Potency is reported as “inactive”. For `O=S1(=O)OC(c2ccc(O)cc2)(c2ccc(O)cc2)c2ccccc21`, the Potency was 49 µM (active) and inactive. With `CN(C)C(=S)SC(=S)N(C)C` the Potency was 1.74 µM (active) and 2.68 µM (active). In the case of `CC(C)c1c(C(=O)Nc2ccccc2)c(-c2ccccc2)c(-c2ccc(F)cc2)n1CC[C@@H](O)C[C@@H](O)CC(=O)O`, the Potency is reported as “inactive”. With `O=C(Nc1ncc([N+](=O)[O-])s1)c1cccs1` the Potency was “inactive”. In the case of `COc1ccc2cc(S(=O)(=O)N[C@H](CC(=O)N[C@H](Cc3ccc(CN4[C@H](C)CCC[C@@H]4C)cc3)C(=O)N(C)C(C)C)c3ccc4c(c3)OCO4)ccc2c1`, the Potency is reported as 52 µM (active). With `CC12CCC(CC1)C(C)(C)O2` the Potency was “inactive”. With `C=CCc1ccc(O)c(OC)c1` the Potency was “inactive”. In the case of `O=c1[nH]cc(F)c(=O)[nH]1`, the Potency is reported as “inactive”. In the case of `CC(=O)CCC(=O)O`, the Potency is reported as “inactive”. With `CCCCCCCC(=O)OCC(COC(=O)CCCCCCC)OC(=O)CCCCCCC` the Potency was “inactive”. With `Nc1ccc(S(N)(=O)=O)cc1` the Potency was “inactive”. For `NC1CCCCC1`, the Potency was “inactive”. In the case of `CC(=O)CC(c1ccccc1)c1c(O)c2ccccc2oc1=O` (stereo not given), the Potency is reported as “inactive”. With `O=C(O)c1ccccc1` the Potency was “inactive”. For `OC[C@H]1O[C@H](O[C@]2(CCl)O[C@H](CCl)[C@@H](O)[C@@H]2O)[C@H](O)[C@@H](O)[C@H]1Cl`, the Potency was “inactive”. With `Cc1cc(=O)oc2cc(O)ccc12` the Potency was “inactive”. For `C=C(C)C(=O)OCC(C)O` (stereo not given), the Potency was “inactive”. With `CCCC[P+](CCCC)(CCCC)CCCC` the Potency was “inactive”. In the case of `CCCc1cc(=O)[nH]c(=S)[nH]1`, the Potency is reported as “inactive”. With `C/C=C/C=C/C(=O)O` the Potency was “inactive”. With `NC(CO)(CO)CO` the Potency was “inactive”. In the case of `CCOc1ccc(NC(C)=O)cc1`, the Potency is reported as “inactive”. In the case of `Cc1cn([C@H]2C=C[C@@H](CO)O2)c(=O)[nH]c1=O`, the Potency is reported as “inactive”. In the case of `COc1ccc(C(Cl)=C(c2ccc(OC)cc2)c2ccc(OC)cc2)cc1`, the Potency is reported as “inactive”. In the case of `C1CCC(C(CC2CCCCN2)C2CCCCC2)CC1` (stereo not given), the Potency is reported as 5.35 µM (active). In the case of `C=C1CC[C@H](O)C/C1=C\C=C1/CCC[C@]2(C)[C@@H]([C@H](C)CCCC(C)C)CC[C@@H]12`, the Potency is reported as “inactive”. For `O=C1NC(=O)C(c2ccccc2)(c2ccccc2)N1`, the Potency was “inactive”. In the case of `CCCCC(CC)C(=O)O` (stereo not given), the Potency is reported as “inactive”. With `O=CC(=O)c1ccccc1` the Potency was “inactive”.
